Screening results deposited in PubChem BioAssay by National Center for Advancing Translational Sciences (NCATS).
Vaccinia Venus = vaccinia inhibition (Venus reporter) | Vaccinia virus Venus reporter expression, fluorescence | Potency, µM (series often up to 36.5 µM), inactives show at the highest dose activity change, negative = inhibition, hits mostly inhibitors | 0.46% of 330,000 active; calls by dose curve; tested in A549 cells; further: potency means the concentration at half of the fitted maximal effect; nearly all actives have a fitted effect of over 30% in size
Vaccinia mCherry = inhibitors of vaccinia virus infection (mCherry reporter signal) | 0.63% of 310,000 active | Vaccinia virus mCherry reporter infection, fluorescence | Potency, µM (top dose mostly 36.5 µM), for the others: at the highest dose activity change, negative = inhibition, actives largely listed as inhibitors; calls by dose curve; tested in A549 cells; further: potency means the concentration at half of the fitted maximal effect; nearly all actives have a fitted effect of over 35% in size
FMDV inh = antivirals against foot and mouth disease virus; FMDV antiviral cell-based qHTS; Potency, µM (series often up to 57.9 µM), without a hit: at the top dose activity change, negative = inhibition, most hits filed as inhibitors; 1.2% of 410,000 active; calls by dose curve; tested in HEK293T cells; further: read-out not given here; potency means the concentration at half of the fitted maximal effect; nearly all actives have a fitted effect of over 45% in size
HCMV antiviral = inhibitors of human cytomegalovirus. HFF cells, HCMV-luciferase reporter, 72 h; hits give low values. activity change, negative = inhibition, % at 57.5 µM. 4.5% of 410,000 active. AID 1259415; in the data active means activity change below about -60%; inconclusive means no clear call, values can overlap the other calls; inactive means above about -39%
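After 16 h attachment at 37C, HFF cells received test compound and HCMV-luciferase (1 PFU/cell); reporter luminescence read 72 h later, data normalized against buffer-only and known inhibitor Salinomycin.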
HCV inh = inhibitors of hepatitis C virus infection. Huh7.5.1 HCVcc-Cre infection, luciferase reporter, 44 h. Potency, µM (series often up to 41.8 µM), for inactives: top-dose activity change, negative = inhibition, hits mostly inhibitors. 3.4% of 340,000 active. AID 651820; active means well fitted inhibition curve with a large enough effect; inconclusive means small, poorly fitted or top-dose-only effect, or another doubt; inactive means no such curve, though single readings can be large or run the other way; further: potency means the concentration at half of the fitted maximal effect
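Whole-lifecycle infectious HCVcc-Cre system; cells 1,000/well, compound then virus (~0.5 moi) added 4 h after plating, 44 h culture. Luciferase read 15 sec following 15 min substrate incubation, room temp.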
The depositor's hits bear a star; i = inactive; u = inconclusive; x = no result shown; [ ] = dose if it differs, or a comment. Sampled rows, rich in hits. Any-hit rate of the full collection: about 7.3%. On the % scale 0 is the no-effect control and ±100 the full control effect.

SMILES	Vaccinia Venus	Vaccinia mCherry	FMDV inh	HCMV antiviral	HCV inh
O=C(CSC1=NCCS1)Nc1ccc2ccccc2c1	-15%	-26%	15%	-30	7%
COc1ccc(N(CC(=O)Nc2ccccc2F)S(=O)(=O)c2ccc(C)c([N+](=O)[O-])c2)cc1	-10%	u	0%	u	u
O=C(NCCc1csc(-c2cccc(F)c2)n1)c1ccco1	-5%	-10%	-7%	u	10µM*
COc1ccccc1CNc1cc(-c2ccoc2)ncn1	x	x	10%	x	x
CCOC(=O)c1c(C)[nH]c(C)c1C(=O)COC(=O)c1ccc(S(=O)(=O)N(CC)CC)cc1	x	x	u	-25	25µM*
COC(=O)c1ccc(CNC(=O)COC(=O)c2ccc(N(C)C)cc2)cc1	-12%	-18%	u	-66*	-29%
O=C(COc1ccc(Br)cc1)N1CCN(c2ncccn2)CC1	x	x	-7%	-19	11%
CC1(C(=O)NS(=O)(=O)c2cccc(OC(F)F)c2)CCN1C(=O)C/C=C/c1ccccc1 (configuration not stated)	-3%	i	5%	3	x
COc1ccc(-c2oc3ncnc(NCCCN4CCOCC4)c3c2-c2ccc(OC)cc2)cc1	x	x	u	u	2.8µM*
CC(C)(C)n1nnnc1C(c1cc2ccccc2o1)N(Cc1ccccc1)Cc1ccccc1 (configuration not stated)	-23%	u	u	-87*	x
CCN1C(=O)/C(=C/c2ccc(C)s2)NC1=S	-11%	-22%	7%	-23	6%
Cc1ccc2c(c1)c1c(n2C)C(=O)CCC1	-12%	-8%	4%	-7	4µM*
COc1cccc(C(=O)OCC(=O)N2CCc3ccccc32)c1OC	-5%	i	28%	-98*	u
CCOc1ccc2c(c1)-c1c(ssc1=S)C(C)(C)N2C(=O)c1ccco1	-20%	u	0%	-5	10µM*
Cc1cc(=O)n(C(C)C(=O)N2CCCc3ccccc32)c2c1c(C)nn2-c1ccccc1 (configuration not stated)	-14%	-21%	7%	7	x
COc1ccc(/C=C2/SC(=S)N(CCCC(=O)Nc3ccc(O)cc3)C2=O)cc1	x	x	-7%	-100*	u
CN(C(=O)CCN1C(=O)/C(=C/c2ccc(F)cc2)SC1=S)C1CCS(=O)(=O)C1 (configuration not stated)	11µM*	u	-20%	14	x
Cc1ccc(C(=O)/C=C/c2cc(C#N)n(C)c2C)cc1	-19%	-6%	-25%	-85*	-6%
CCC/C=N/NC(=O)CNC(=O)c1ccccc1Cl	-16%	-16%	4%	-68*	28%
CC(C)C(=O)NNC(=O)CSc1ncnc2c1cnn2-c1ccccc1Cl	x	x	-26%	-65*	15%
O=C(O)CN1C(=O)/C(=C\c2cccc(OCc3ccccc3F)c2)SC1=S	2%	-4%	21%	-76*	-7%
CCOC(=O)N1CCN(c2c(NCCN(C)Cc3ccccc3)c(=O)c2=O)CC1	-9%	i	-23%	26	5%
CN1CCN(C(=O)CCN2C(=O)/C(=C/c3ccc(F)cc3)SC2=S)CC1	-2%	i	u	-9	u
CCN(CC)C(=O)[C@H]1C[C@H](CC(=O)NCC23CC4CC(CC(C4)C2)C3)C(=O)N2CCc3c([nH]c4ccc(Cl)cc34)[C@]12C	10µM*	u	-8%	-35	u
CN(Cc1ccccc1)C(=O)c1[nH]cnc1C(=O)NCc1ccc(CNC(=O)OC(C)(C)C)cc1	-16%	-7%	u	-1	u
SMILES	Vaccinia Venus	Vaccinia mCherry	FMDV inh	HCMV antiviral	HCV inh
c1ccc(CCNCc2ccco2)nc1	-5%	-17%	-2%	4	-8%
COc1cccc(NC(=O)N(C)C[C@H]2OCc3cnnn3CCCC(=O)N([C@H](C)CO)C[C@@H]2C)c1	-22%	-9%	-1%	-17	x
COc1cc(C(=O)NCC(c2ccccc2)N(C)C)ccc1OCc1c(C)noc1C (configuration not stated)	x	x	15%	-2	u
COc1ccc2c(c1)C(n1cccc1)C(=O)N2C (configuration not stated)	x	x	x	24	x
COc1ccccc1NCCC(=O)OCC(=O)Nc1cc([N+](=O)[O-])ccc1F	-8%	-12%	-24%	-15	-1%
CN1CCc2nc(SCC(=O)OC(C)(C)C)c(C#N)cc2C1	-18%	u	25%	136	4µM*
COc1ccc(NC(=O)N2CCCC(c3nc(-c4ccc(OC)cc4)no3)C2)cc1 (configuration not stated)	-21%	i	-18%	u	22µM*
N#CC1=C2Sc3ccccc3N2CCCC1=O	0%	-12%	33%	-16	23%
CCCCOC(=O)c1cccc(NC(=O)c2cc3ccccc3o2)c1	2%	-12%	-28%	67	x
O=C(NC(=S)N1CCOCC1)C12CC3CCC(CC(C3)C1)C2	-7%	-15%	-14%	-17	34%
CCOC(=O)C1CCN(C(=O)c2ccc3c(c2)OCCO3)CC1	x	x	44%	0	10%
N#Cc1cc2c(=O)n3ccccc3nc2n(-c2ccc(Cl)cc2)c1=O	4%	-3%	5%	-60*	10%
N/C(=N/OC(=O)c1ccccc1Cl)c1ncc([N+](=O)[O-])s1	-5%[7.34 µM]	-27%[7.34 µM]	18%	36	11µM*
Cn1cc(SCC(=O)N2CCN(c3ccccc3)CC2)c2ccccc21	0%	-19%	-20%	-84*	u
COc1ccc(N2CCN(S(=O)(=O)c3ccc4c(c3)CCCC4)CC2)c([N+](=O)[O-])c1	u	-13%	x	-86*	5µM*
CN1CCN(Cc2cc(Cl)c3cccnc3c2OC(=O)c2cccs2)CC1	u	11µM*	-19%	u	u
CCOC(=O)N1CCc2c(sc3c2c(=O)n(-c2ccc(Cl)cc2)c(=O)n3CC(=O)Nc2ccccc2)C1	-21%	u	-13%	9	x
O=c1c2cc3c(cc2[nH]c(=S)n1C1CCN(Cc2ccccc2)CC1)OCO3	-1%	i	-2%	-33	13µM*
O=C(Nc1cccc(C2=NCCN2)c1)Nc1cccc(C2=NCCN2)c1	u	-22%	-19%	-81*	-60%
CC(OC(=O)c1ccccc1NCCO)C(=O)Nc1ccc(S(=O)(=O)N2CCOCC2)cc1 (configuration not stated)	-1%	-6%	-17%	-20	8.9µM*
CCn1cc(CN(C)C(=O)CSc2nc(-c3ccco3)cc(C(F)(F)F)n2)c(C)n1	-22%	-28%	20µM*	-23	u
COc1ccc([C@H]2C[C@H](n3cc(-c4ccc(F)cc4)nn3)[C@@H](O)CN2Cc2cccs2)cc1	-10%	8%	-15%	42	x
Cc1ccc(S(=O)(=O)/N=C2\C=C(Nc3cccc(C(=O)O)c3)C(=O)c3ccccc32)cc1	5%	u	-12%	3	-7%
